Reference: PubChem BioAssay (EPA / NIEHS)
Calls of active or inactive are those of the source. How the source made its calls: active means hit-call score of the fitted dose curve at least 0.9, where 1 is the maximum; inactive means score below 0.9.

Tests used:
Settings in all cases: mRNA level, 48 h; actives raise or lower the signal
[1] = read-out: Tumor necrosis factor receptor superfamily member 6 (Homo sapiens) (UniProt P25445); assay: LTEA_HepaRG_FAS: Life Technologies and Expression Analysis (LTEA) Assay for Fas cell surface death receptor (FAS) using HepaRG (AID 2283447)
Outline: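 Differentiated human HepaRG cells, pre-cultured 48 h, were exposed in duplicate for 48 h to 8-point half-log concentrations (top 100 uM, 0.5% DMSO) in serum-free induction medium; FAS mRNA measured by qRT-PCR, normalized to ACTB/GAPDH/POLR2A, bidirectional fit versus DMSO.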

[2] = read-out: Cyclin D2 (CCND2), CCND2 (gene 894); assay: LTEA_HepaRG_CCND2: Life Technologies and Expression Analysis (LTEA) Assay for Cyclin D2 (CCND2) using HepaRG (AID 2283449);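 further: CCND2 transcript measured by TaqMan qRT-PCR and normalised to three housekeeping genes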
Outline: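 In this HepaRG study, an eight-point concentration series (max 100 uM, 0.5% DMSO) is applied for 48 h. CCND2 mRNA change is derived by qRT-PCR normalised to ACTB, GAPDH and POLR2A.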

[3] = read-out: Cyclin Dependent Kinase Inhibitor 1A (CDKN1A), CDKN1A (gene 1026); assay: LTEA_HepaRG_CDKN1A: Life Technologies and Expression Analysis (LTEA) Assay for Cyclin Dependent Kinase Inhibitor 1A (CDKN1A) using HepaRG (AID 2283450)
Outline: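 Read-out is CDKN1A mRNA by TaqMan qRT-PCR, normalized to three housekeeping genes and fitted in both directions against the DMSO baseline. Human HepaRG cells were treated 48 h with test chemicals up to 100 uM in half-log steps, 0.5% DMSO.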

[4] = read-out: Cyclin D1 (CCND1), CCND1 (gene 595); assay: LTEA_HepaRG_CCND1: Life Technologies and Expression Analysis (LTEA) Assay for Cyclin D1 (CCND1) using HepaRG (AID 2283451);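 on AC50: TaqMan qRT-PCR transcript level normalised to ACTB GAPDH and POLR2A housekeeping genes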
Outline: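 HepaRG plated 48 h, medium switched to serum-free induction medium, chemicals added in duplicate (top 100 uM, half-log steps, 0.5% DMSO) for 48 h, cells lysed, RNA measured by TaqMan qRT-PCR.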

[5] = read-out: catalase (CAT), CAT (gene 847); assay: LTEA_HepaRG_CAT: Life Technologies and Expression Analysis (LTEA) Assay for catalase (CAT) using HepaRG (AID 2283452)
Outline: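 Differentiated HepaRG cells in serum-free induction medium were dosed 48 h in duplicate, eight half-log concentrations from 100 uM in 0.5% DMSO. Transcript measured by TaqMan qRT-PCR, normalised to ACTB/GAPDH/POLR2A, fitted bidirectionally against DMSO.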

[6] = read-out: flavin-containing dimethylaniline monooxygenases 3 (FMO3), FMO3 (gene 2328); assay: LTEA_HepaRG_FMO3: Life Technologies and Expression Analysis (LTEA) Assay for flavin-containing dimethylaniline monooxygenases 3 (FMO3) using HepaRG (AID 2283453);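 on AC50: FMO3 transcript by TaqMan qRT-PCR normalized to ACTB GAPDH and POLR2A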
Outline: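 FMO3 transcript quantified by TaqMan qRT-PCR against three housekeeping genes after 48 h chemical exposure of HepaRG cells. Eight-point half-log series, top 100 uM, 0.5% DMSO vehicle; phenobarbital 1mM induction control; up- or down-regulation fitted.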

[7] = read-out: Cytochrome P450 (CYP1A1), CYP1A1 (gene 1543); assay: LTEA_HepaRG_CYP1A1: Life Technologies and Expression Analysis (LTEA) Assay for Cytochrome P450 (CYP1A1) using HepaRG (AID 2283454)
Outline: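 HepaRG, 48 h post-plating switched to serum-free induction medium; 8-pt conc-response (top 100 uM, half-log, 0.5% DMSO), duplicates, 48 h. Lysis in RLT, TaqMan qRT-PCR for CYP1A1; gain or loss vs DMSO.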

[8] = read-out: CFLAR gene, CFLAR (gene 8837); assay: LTEA_HepaRG_CFLAR: Life Technologies and Expression Analysis (LTEA) Assay for CFLAR gene using HepaRG (AID 2283455)
Outline: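 Gain- or loss-of-signal changes in CFLAR transcript were fitted bidirectionally relative to 0.5% DMSO. Cells (HepaRG, duplicate wells) were dosed for 48 h across eight half-log concentrations topping at 100 uM; quantitation by TaqMan qRT-PCR.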

[9] = read-out: Forkhead box O1 (FOXO1), FOXO1 (gene 2308); assay: LTEA_HepaRG_FOXO1: Life Technologies and Expression Analysis (LTEA) Assay for Forkhead box O1 (FOXO1) using HepaRG (AID 2283456)
Outline: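 Using one lot of HepaRG hepatic cells kept in 0.5% DMSO, the team applied test chemicals in duplicate, half-log dilutions from 100 uM, for 48 h. Expression, normalised to ACTB/GAPDH/POLR2A, was compared with vehicle in either direction.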

[10] = read-out: growth arrest and DNA damage 45 (GADD45A), GADD45A (gene 1647); assay: LTEA_HepaRG_GADD45A: Life Technologies and Expression Analysis (LTEA) Assay for growth arrest and DNA damage 45 (GADD45A) using HepaRG (AID 2283458)
Outline: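 GADD45A expression was measured by TaqMan qRT-PCR against three housekeeping genes (ACTB, GAPDH, POLR2A) after 48 h treatment of HepaRG cells. Eight-point half-log series up to 100 uM in 0.5% DMSO, run in duplicate.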

[11] = read-out: Forkhead box O3 (FOXO3), FOXO3 (gene 2309); assay: LTEA_HepaRG_FOXO3: Life Technologies and Expression Analysis (LTEA) Assay for Forkhead box O3 (FOXO3) using HepaRG (AID 2283459)
Outline: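 Gene-expression endpoint: FOXO3 transcript level by qRT-PCR in HepaRG cultures treated 48 h with chemicals up to 100 uM (half-log, 0.5% DMSO vehicle).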

[12] = read-out: ABC Transporter (ABCB1), ABCB1 (gene 5243); assay: LTEA_HepaRG_ABCB1: Life Technologies and Expression Analysis (LTEA) Assay for ABC Transporter (ABCB1) using HepaRG (AID 2283460)
Outline: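 Human liver HepaRG line treated 48 h with up to 100 uM compound (eight half-log points, 0.5% DMSO); ABCB1 mRNA change fitted bidirectionally against DMSO controls.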

[13] = read-out: growth arrest and DNA damage 45 (GADD45B), GADD45B (gene 4616); assay: LTEA_HepaRG_GADD45B: Life Technologies and Expression Analysis (LTEA) Assay for growth arrest and DNA damage 45 (GADD45B) using HepaRG (AID 2283461)
Outline: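 HepaRG, ~100,000 cells/well, 48 h plating; serum-free induction medium; cpd 100 uM top, half-log x8, 0.5% DMSO, duplicate, 48 h; lysis in RLT, RNA isolation, qRT-PCR; norm ACTB/GAPDH/POLR2A; bidirectional fit vs DMSO.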

[14] = read-out: ABC Transporter (ABCC3), ABCC3 (gene 8714); assay: LTEA_HepaRG_ABCC3: Life Technologies and Expression Analysis (LTEA) Assay for ABC Transporter (ABCC3) using HepaRG (AID 2283462)
Outline: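 Human HepaRG, 48 h dosing, 8-pt half-log series from 100 uM, 0.5% DMSO vehicle, duplicates. ABCC3 mRNA by TaqMan qRT-PCR, housekeeping-normalized; bidirectional curve fit vs DMSO.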

[15] = read-out: ABC Transporter (ABCB11), ABCB11 (gene 8647); assay: LTEA_HepaRG_ABCB11: Life Technologies and Expression Analysis (LTEA) Assay for ABC Transporter (ABCB11) using HepaRG (AID 2283463)
Outline: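 Using HepaRG cultures held in 0.5% DMSO, chemicals were tested at half-log dilutions from 100 uM for 48 h. Induction or suppression of ABCB11 mRNA, normalized to ACTB, GAPDH and POLR2A, was fitted bidirectionally against vehicle.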

[16] = read-out: ABC Transporter (ABCC2), ABCC2 (gene 1244); assay: LTEA_HepaRG_ABCC2: Life Technologies and Expression Analysis (LTEA) Assay for ABC Transporter (ABCC2) using HepaRG (AID 2283464)
Outline: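 HepaRG, 48 h post-plating; serum-free induction medium; cpd 8-pt, 100 uM top, half-log, 0.5% DMSO, duplicate, 48 h. Readout: ABCC2 mRNA by qRT-PCR, norm. ACTB/GAPDH/POLR2A. Bidirectional fit vs DMSO baseline.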

[17] = read-out: Broad substrate specificity ATP-binding cassette transporter ABCG2 (Homo sapiens) (UniProt Q9UNQ0); assay: LTEA_HepaRG_ABCG2: Life Technologies and Expression Analysis (LTEA) Assay for ABC Transporter (ABCG2) using HepaRG (AID 2283465)
Outline: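 Gene expression of ABCG2 in HepaRG liver cells is quantified by qRT-PCR following 48 h exposure across an eight-point series topping at 100 uM. Values come from bidirectional fitting relative to DMSO vehicle.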

[18] = read-out: ATP-citrate lyase (ACLY), ACLY (gene 47); assay: LTEA_HepaRG_ACLY: Life Technologies and Expression Analysis (LTEA) Assay for ATP-citrate lyase (ACLY) using HepaRG (AID 2283466)
Outline: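 ACLY expression changes in human HepaRG liver cells are quantified by qRT-PCR after 48 h exposure to test chemicals (maximum 100 uM, half-log steps). Values are fitted in both directions relative to 0.5% DMSO vehicle.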

Sequence of Broad substrate specificity ATP-binding cassette transporter ABCG2 (Homo sapiens) (Q9UNQ0 whole entry, looked up): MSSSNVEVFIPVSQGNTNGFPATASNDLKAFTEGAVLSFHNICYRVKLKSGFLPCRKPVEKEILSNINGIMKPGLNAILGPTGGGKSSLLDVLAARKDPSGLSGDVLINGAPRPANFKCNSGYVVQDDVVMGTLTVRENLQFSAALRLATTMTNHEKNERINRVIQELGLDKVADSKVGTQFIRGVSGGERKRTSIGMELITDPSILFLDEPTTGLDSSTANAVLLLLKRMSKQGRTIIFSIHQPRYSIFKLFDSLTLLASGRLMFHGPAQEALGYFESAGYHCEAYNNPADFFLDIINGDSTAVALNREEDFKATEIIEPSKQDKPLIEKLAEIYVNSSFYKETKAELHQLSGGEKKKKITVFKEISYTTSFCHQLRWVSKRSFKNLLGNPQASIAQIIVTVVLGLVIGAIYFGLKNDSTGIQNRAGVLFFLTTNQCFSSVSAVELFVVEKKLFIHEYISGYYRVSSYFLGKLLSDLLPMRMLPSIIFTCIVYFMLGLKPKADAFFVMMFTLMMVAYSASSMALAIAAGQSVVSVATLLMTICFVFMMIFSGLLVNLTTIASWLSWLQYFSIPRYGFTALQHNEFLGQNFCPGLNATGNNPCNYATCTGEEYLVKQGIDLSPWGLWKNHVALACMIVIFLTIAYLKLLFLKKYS

In the case of Cc1cccc(C)c1N, the outcome [1] was “inactive”, the outcome [2] was “inactive” and the outcome [3] was “inactive”. The outcome [4] was “inactive”, the outcome [5] was “inactive” and the outcome [6] was “inactive”. For the same compound, the AC50 [7] was 51.8 µM (active), the outcome [8] was “inactive” and the outcome [9] was “inactive”. The outcome [10] was “inactive”, the outcome [11] was “inactive” and the outcome [12] was “inactive”. The outcome [13] was “inactive”, the outcome [14] was “inactive” and the outcome [15] was “inactive”. The outcome [16] was “inactive”, the outcome [17] was “inactive” and the outcome [18] was “inactive”.

CCOCCOC(C)=O was tested, and the outcome [1] was “inactive”, the outcome [2] was “inactive” and the outcome [3] was “inactive”. The outcome [4] was “inactive”, the outcome [5] was “inactive” and the outcome [6] was “inactive”. For the same compound, the AC50 [7] was 50 µM (active), the outcome [8] was “inactive” and the outcome [9] was “inactive”. For the same compound, the outcome [10] was “inactive”, the outcome [11] was “inactive” and the outcome [12] was “inactive”. For the same compound, the outcome [13] was “inactive”, the outcome [14] was “inactive” and the outcome [16] was “inactive”. For the same compound, the outcome [17] was “inactive” and the outcome [18] was “inactive”.

Cc1ccccc1O was tested, and the outcome [1] was “inactive”, the outcome [2] was “inactive” and the outcome [3] was “inactive”. The outcome [4] was “inactive”, the outcome [5] was “inactive” and the outcome [6] was “inactive”. For the same compound, the outcome [7] was “inactive”, the outcome [8] was “inactive” and the outcome [9] was “inactive”. The outcome [10] was “inactive”, the outcome [11] was “inactive” and the outcome [12] was “inactive”. For the same compound, the outcome [13] was “inactive”, the outcome [14] was “inactive” and the outcome [16] was “inactive”. The outcome [17] was “inactive” and the outcome [18] was “inactive”.

CCCCCCCCCC[N+](C)(C)CCCCCCCCCC was tested, and the outcome [1] was “inactive”, the outcome [2] was “inactive” and the AC50 [3] was 88.2 µM (active). For the same compound, the AC50 [4] was 50 µM (active), the outcome [5] was “inactive” and the AC50 [6] was 79.4 µM (active). For the same compound, the AC50 [7] was 22.9 µM (active), the AC50 [8] was 76.5 µM (active) and the outcome [9] was “inactive”. The outcome [10] was “inactive”, the AC50 [11] was 76.7 µM (active) and the outcome [12] was “inactive”. For the same compound, the AC50 [13] was 78.8 µM (active), the AC50 [14] was 79.8 µM (active) and the AC50 [16] was 94.2 µM (active). The AC50 [17] was 72.8 µM (active) and the outcome [18] was “inactive”.
